In the supplement of paper PMC10503962:

test system: Trichuris muris adult worms; assay: mean motility score (Paragon pixel variance) of adult worms (arbitrary units); higher = more motile worms, i.e. less anthelmintic effect; extreme values may be limits of the assay; conditions: 100 µM; 24 h
Procedure, shortened: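 Each drug was tested with three worms in three wells, run over three separate occasions and vehicle and positive controls included. The worms were single adult Trichuris muris from infected NOD SCID mice, held for 24 h at 37°C and 5% CO2 in 100 μL RPMI-1640 with antibiotics and drug at 100 μM (1% v/v DMSO) in 96-well plates. Motility score was derived by Paragon pixel-variance analysis of films from an automated phenotyping platform and averaged over replicate wells.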

SMILES	mean motility score
NNCCc1ccccc1 [phenelzine]	3810
O=C(c1ccc(F)cc1)C1CCN(CCn2c(=O)[nH]c3ccccc3c2=O)CC1 [ketanserin]	3020
O=C1c2cccc(O)c2C(=O)c2c(O)cccc21 [danthron]	2660
CCOC(=O)[C@H](CCc1ccccc1)N[C@@H](C)C(=O)N1CCC[C@H]1C(=O)O [enalapril]	2120
Cl.N=C(N)NC(=O)c1nc(Cl)c(N)nc1N [amiloride hydrochloride]	2260
CCO[C@@H](Cc1ccc(OCCc2ccc(OS(C)(=O)=O)cc2)cc1)C(=O)O [tesaglitazar]	3880
CCOc1cc(N)c(Cl)cc1C(=O)NCC1CN(Cc2ccc(F)cc2)CCO1 (centres undefined) [mosapride]	2610
Cn1cnc([N+](=O)[O-])c1Sc1ncnc2nc[nH]c12 [azathioprine]	3550
C=CC(N)CCC(=O)O (centres undefined) [vigabatrin]	1690
O=C1C(O)=C([C@H]2CC[C@H](c3ccc(Cl)cc3)CC2)C(=O)c2ccccc21 [atovaquone]	1650
Cc1onc(-c2ccccc2)c1-c1ccc(S(N)(=O)=O)cc1 [valdecoxib]	3610
NNc1nncc2ccccc12 [hydralazine]	1960
C[C@@H]1C[C@H]2[C@@H]3CCC4=CC(=O)C=C[C@]4(C)[C@@]3(F)[C@@H](O)C[C@]2(C)[C@@]1(O)C(=O)CO [dexamethasone]	1780
Cc1nnc(SCC2=C(C(=O)[O-])N3C(=O)[C@@H](NC(=O)Cn4cnnn4)[C@H]3SC2)s1.[Na+] [cefazolin sodium]	1680
